Results from the supplement of paper PMC9694430.

Assays:
Experiment in all cases: thermal shift delta Tm vs DMSO control; higher = stronger stabilization (binding)
Details in all cases: 12.5 µM; protein concentration 2 µM
LOC_OS01G57100-cb003 = tested on: LOC_OS01G57100-cb003
Outline: (§1)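 Purified, E. coli-expressed rice kinase domain constructs were tested by differential scanning fluorimetry in 96-well plates: 19.5 μl of 2 μM kinase in 100 mM potassium phosphate pH 7.5, 150 mM NaCl, 10% glycerol, 5 × SYPRO Orange, plus compound in DMSO. Fluorescence was read from 25°C to 95°C at 0.05°C/s. Melting temperatures came from Boltzmann fits, and the shift is the triplicate mean relative to protein with DMSO alone.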

LOC_OS01G60330-cb001 = tested on: LOC_OS01G60330-cb001
Outline: as §1

LOC_OS01G60700-cb002 = tested on: LOC_OS01G60700-cb002
Outline: as §1

LOC_OS01G63280-cb003 = tested on: LOC_OS01G63280-cb003
Outline: as §1

LOC_OS01G67340-cb003 = tested on: LOC_OS01G67340-cb003
Outline: as §1

LOC_OS01G70970-cb002 = tested on: LOC_OS01G70970-cb002
Outline: as §1

LOC_OS02G07810-cb001 = tested on: LOC_OS02G07810-cb001
Outline: as §1

LOC_OS02G08530-cb003 = tested on: LOC_OS02G08530-cb003
Outline: as §1

LOC_OS02G14120-cb001 = tested on: LOC_OS02G14120-cb001
Outline: as §1

LOC_OS02G17970-cb001 = tested on: LOC_OS02G17970-cb001
Outline: as §1

LOC_OS02G45750-cb003 = tested on: LOC_OS02G45750-cb003
Outline: as §1

LOC_OS02G54510-cb004 = tested on: LOC_OS02G54510-cb004
Outline: as §1

LOC_OS03G04050-cb001 = tested on: LOC_OS03G04050-cb001
Outline: as §1

LOC_OS03G12390-cb001 = tested on: LOC_OS03G12390-cb001
Outline: as §1

LOC_OS03G27990-cb004 = tested on: LOC_OS03G27990-cb004
Outline: as §1

LOC_OS03G50450-cb001 = tested on: LOC_OS03G50450-cb001
Outline: as §1

LOC_OS03G50810-cb003 = tested on: LOC_OS03G50810-cb003
Outline: as §1

LOC_OS04G35114-cb001 = tested on: LOC_OS04G35114-cb001
Outline: as §1

LOC_OS04G38480-cb003 = tested on: T1, LOC_OS04G38480-cb003
T1 sequence (whole entry): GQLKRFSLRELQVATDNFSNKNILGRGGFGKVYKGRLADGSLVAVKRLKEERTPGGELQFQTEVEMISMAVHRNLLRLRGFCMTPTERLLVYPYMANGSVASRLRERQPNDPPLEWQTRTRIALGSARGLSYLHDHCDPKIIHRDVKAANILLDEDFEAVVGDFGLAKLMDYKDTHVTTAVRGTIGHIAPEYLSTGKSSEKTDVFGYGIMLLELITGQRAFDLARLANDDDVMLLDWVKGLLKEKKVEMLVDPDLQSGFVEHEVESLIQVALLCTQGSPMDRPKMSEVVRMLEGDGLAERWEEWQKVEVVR
Outline: as §1

LOC_OS04G41100-cb001 = tested on: T2, LOC_OS04G41100-cb001
T2 sequence (whole entry): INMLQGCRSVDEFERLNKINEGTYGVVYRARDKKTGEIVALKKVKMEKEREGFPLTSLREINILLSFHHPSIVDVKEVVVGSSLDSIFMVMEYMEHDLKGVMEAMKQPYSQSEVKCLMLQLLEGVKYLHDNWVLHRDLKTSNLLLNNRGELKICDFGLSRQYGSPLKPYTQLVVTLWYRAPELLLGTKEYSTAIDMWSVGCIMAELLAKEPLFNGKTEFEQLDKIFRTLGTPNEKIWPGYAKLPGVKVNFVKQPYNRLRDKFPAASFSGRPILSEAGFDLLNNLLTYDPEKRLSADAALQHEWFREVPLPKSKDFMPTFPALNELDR
Outline: as §1

Structure (SMILES)	thermal shift delta Tm (LOC_OS01G57100-cb003) [°C]	thermal shift delta Tm (LOC_OS01G60330-cb001) [°C]	thermal shift delta Tm (LOC_OS01G60700-cb002) [°C]	thermal shift delta Tm (LOC_OS01G63280-cb003) [°C]	thermal shift delta Tm (LOC_OS01G67340-cb003) [°C]	thermal shift delta Tm (LOC_OS01G70970-cb002) [°C]	thermal shift delta Tm (LOC_OS02G07810-cb001) [°C]	thermal shift delta Tm (LOC_OS02G08530-cb003) [°C]	thermal shift delta Tm (LOC_OS02G14120-cb001) [°C]	thermal shift delta Tm (LOC_OS02G17970-cb001) [°C]	thermal shift delta Tm (LOC_OS02G45750-cb003) [°C]	thermal shift delta Tm (LOC_OS02G54510-cb004) [°C]	thermal shift delta Tm (LOC_OS03G04050-cb001) [°C]	thermal shift delta Tm (LOC_OS03G12390-cb001) [°C]	thermal shift delta Tm (LOC_OS03G27990-cb004) [°C]	thermal shift delta Tm (LOC_OS03G50450-cb001) [°C]	thermal shift delta Tm (LOC_OS03G50810-cb003) [°C]	thermal shift delta Tm (LOC_OS04G35114-cb001) [°C]	thermal shift delta Tm (LOC_OS04G38480-cb003) [°C]	thermal shift delta Tm (LOC_OS04G41100-cb001) [°C]
FC(F)c1nc2ccccc2n1-c1nc(N2CCOCC2)nc(N2CCOCC2)n1	0.81	1.34	1.13	0.27	-0.18	0.47	0.59	0.83	0.41	0.88	0.78	0.23	0.44	0.51	0.31	0.75	0.35	0.03	1.98	0.9
COc1ccc(CCNCc2ccc(OCc3ccc(Cl)nc3)c(OC)c2)cc1OC	1.03	0.8	0.19	-0.28	0.24	0.23	0.28	0.56	0.14	0.22	-0.45	0	0	-0.53	0.12	-0.17	0.18	0.23	0.05	0.41
CN1CCC(COc2cnc(-c3cccc(Cn4nc(-c5cccc(C#N)c5)ccc4=O)c3)nc2)CC1	0.71	0.27	0.62	-0.13	-0.02	0.15	0.34	0.12	0.1	0.24	-0.03	-0.06	0.23	-0.02	0.03	0.11	0.09	1.33	0.26	0.35
Cc1nc(N)sc1-c1ccnc(Nc2ccc(N3CCOCC3)cc2)n1	1.88	3.15	0.88	0.17	-0.01	1.58	0.79	2.22	8.9	-0.16	3.37	1.11	0.62	3.79	1.2	1.67	2.84	5.04	2.31	1.72
Cc1cc(Nc2cc(N3CCN(C)CC3)nc(/C=C/c3ccccc3)n2)n[nH]1 [ENMD-2076 L-(+)-Tartaric acid]	1.16	8.71	1.16	0.86	1.45	3.09	0.04	2.96	7.86	0.95	4.88	2.59	0.44	4.22	2.61	8.63	7.35	6.49	2.07	1.89
Nc1ncnc2n[nH]c(Nc3ccc(F)cc3)c12	1	1.15	0.86	3.22	0.86	0.93	0.46	1.06	3.5	0.76	4.8	0.26	0.25	2.15	3.38	0.1	0.92	5.47	0.62	0.32
CO[C@@H](C)Cn1c(=O)n(C)c2cnc3ccc(-c4cncc(C(C)(C)O)c4)cc3c21	1.94	0.57	1.37	0.84	0.62	0.44	0.65	1.76	2.83	0.61	1.57	0.18	0.72	0.09	0.68	0.89	0.67	3.42	1.29	0.38
CN(C[C@@H]1COCCO1)S(=O)(=O)Nc1ccc2ccc3ncc(-c4cnn(C)c4)cc3c(=O)c2c1	2.19	0.33	1.15	1.83	0.51	9.99	1.23	1.58	8.53	0.59	9.61	0.42	0.37	0.09	1.72	0.44	3.78	7.88	2.89	0.3
O=C(/C=C/c1ccc(O)c(O)c1)c1ccc(O)cc1O [Butein]	4.85	7.74	1.12	17.7	7.74	2.95	1.6	1.81	4.14	3.5	2.94	0.39	1.9	3.8	1.75	2.26	2.72	3.66	3.43	2.09
OCCn1cc(-c2ccc3c(c2)CC/C3=N\O)c(-c2ccncc2)n1	0.82	1.25	0.99	0.67	-0.31	0.26	1.43	1	0.49	0.48	0.34	0.15	0.48	0.53	0	0.31	0.5	0.11	0.49	0.67
CO[C@H]1C[C@@H]2CC[C@@H](C)[C@@](O)(O2)C(=O)C(=O)N2CCCC[C@H]2C(=O)O[C@H]([C@H](C)C[C@@H]2CC[C@H](n3cnnn3)[C@H](OC)C2)CC(=O)[C@H](C)/C=C(\C)[C@@H](O)[C@@H](OC)C(=O)[C@H](C)C[C@H](C)/C=C/C=C/C=C/1C [Zotarolimus(ABT-578)]	2.14	2.43	1.29	0.68	0.45	0.71	1.19	0.56	0.48	1.06	1.04	0.46	0.79	0.05	0.77	0.89	0.33	0.66	2.27	0.4
N#CC1(c2ccc(NC(=O)c3cccnc3NCc3ccncc3)cc2)CCCC1 [Apatinib]	1.62	0.33	0.74	5.6	0.6	0.01	1.02	0.96	0.6	-0.16	0.45	1.36	0.07	-0.19	0.11	0.69	0.22	0.72	0.83	0.11
